# According to PubChem BioAssay AID1654 (Sanford-Burnham Center for Chemical Genomics, 2009):
# The whole screen tested about 290,000 compounds, of which about 1,500 (0.52%) were called active. Rule as the data show it: active = inhibition above about 50%; inactive = the rest. What follows is part of a selection rich in actives, with near analogues and random picks from the rest.
# Molecular target: Dual specificity protein phosphatase 3 (Homo sapiens) (UniProt P51452)
# Assay: VHR1 phosphatase inhibitors, primary screen, biochemical, absorbance, uHTS (AID 1654)
# [1] = recombinant VHR phosphatase, pNPP absorbance, at 13.3 µM, stronger effect = higher value
# Dual specificity protein phosphatase 3 (Homo sapiens), sequence (P51452 whole entry, looked up): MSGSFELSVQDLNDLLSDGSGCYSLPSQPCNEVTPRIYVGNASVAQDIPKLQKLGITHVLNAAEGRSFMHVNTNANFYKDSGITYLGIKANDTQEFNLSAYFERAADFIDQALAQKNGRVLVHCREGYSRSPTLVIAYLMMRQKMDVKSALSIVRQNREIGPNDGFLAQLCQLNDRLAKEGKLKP
structure (smiles),measurement,setting,value
COc1ccc(NC(=O)Cn2c(-c3ccc(OC)cc3)cn(-c3ccc(C)cc3)c2=O)cc1,inhibition,[1],6.2% (inactive)
CCc1cc(-c2nnc(SCC(=O)NC3CC3)n2C)cs1,inhibition,[1],24% (inactive)
Cc1c(C(=O)O)nnn1-c1nonc1N,inhibition,[1],17.9% (inactive)
COC(=O)CN1C(=O)[C@H]2[C@@H](/C=C/c3ccccc3)N3C(=O)CN(Cc4ccccc4)C(=O)[C@@]3(Cc3ccccc3)[C@H]2C1=O,inhibition,[1],13.4% (inactive)
COc1ccc(-c2cc(C(=O)n3cnc4ccccc43)c3ccccc3n2)cc1,inhibition,[1],51.6% (active)
COCCNC(=O)C1CCN(C(=O)C2CC(=O)N(c3ccc(C)cc3)C2)CC1 (stereo unspecified),inhibition,[1],50% (active)
CCOCCCNCc1cc(Br)ccc1OCC,inhibition,[1],3% (inactive)
Cc1ccc(C2C3=C(Nc4[nH]n(-c5ccccc5)c(=O)c42)c2ccccc2C3=O)cc1 (stereo unspecified),inhibition,[1],1.7% (inactive)
Cc1c(CCC(=O)O)c(=O)oc2cc(OCc3ccc(Br)cc3)ccc12,inhibition,[1],2.4% (inactive)
CC(C)c1ccc(NC2CCCN(C(=O)c3ccncc3)C2)cc1 (stereo unspecified),inhibition,[1],13.7% (inactive)
COc1cccc2cc(C(=O)N(C)C)c(=O)oc12,inhibition,[1],18.2% (inactive)
CC(=O)N1CCCc2cc(S(=O)(=O)N3CCCC(C(=O)NCc4ccc(Cl)cc4)C3)ccc21 (stereo unspecified),inhibition,[1],5.3% (inactive)
Cc1c(C(=O)NCCCc2ccccc2)cccc1[N+](=O)[O-],inhibition,[1],22.5% (inactive)
O=C(c1ccc(Cl)cc1)n1cnc2ccccc21,inhibition,[1],4.1% (inactive)
CSc1ccccc1-c1nnc(-c2ccc(Cl)cc2)o1,inhibition,[1],25.3% (inactive)
CN(C(=O)COC(=O)CNC(=O)C12CC3CC(CC(C3)C1)C2)c1ccccc1,inhibition,[1],14.5% (inactive)
Cc1ccc(NC(=S)N(Cc2ccco2)C(C)c2cccs2)cc1 (stereo unspecified),inhibition,[1],20.7% (inactive)
CCOC(=O)c1sc2nc(C)[nH]c(=O)c2c1C,inhibition,[1],21.7% (inactive)
CC(=O)N[C@@H](C)C(=O)N1CCC(n2nccc2NC(=O)CCCc2ccccc2)CC1,inhibition,[1],10.4% (inactive)
Cc1cc(C)cc(N(CCC#N)C(=O)CN2C(=O)NC3(CCCC3)C2=O)c1,inhibition,[1],-12.4% (inactive)
CCOc1ccccc1OCCCNCc1ccccc1,inhibition,[1],59.7% (active)
CCn1c(=S)sc2c(=O)n(CC(=O)Nc3ccc(OC)cc3)c(C)nc21,inhibition,[1],57.9% (active)
CC(=O)c1cccc(NC(=O)C2CCCN2S(=O)(=O)c2cccc3nsnc23)c1 (stereo unspecified),inhibition,[1],54.2% (active)
OC(CNCc1ccc2c(c1)OCO2)COc1ccccc1 (stereo unspecified),inhibition,[1],0.8% (inactive)
CC1CCN(C(=O)c2ccc(S(=O)(=O)Cc3cc(F)ccc3F)c([N+](=O)[O-])c2)CC1,inhibition,[1],4.1% (inactive)
COc1ccc(NC(=O)c2cc([N+](=O)[O-])ccc2NC(=O)CNC2CCCCC2C)c(OC)c1 (stereo unspecified),inhibition,[1],12.5% (inactive)
O=C1/C(=C/c2ccc(F)cc2)SC(=S)N1CCCC(=O)N1CCCCC1CCO (stereo unspecified),inhibition,[1],42.6% (inactive)
CC(=O)Nc1ccc(S(=O)(=O)N2CCC(C(=O)NC3CC3)CC2)cc1,inhibition,[1],14.9% (inactive)
CCC(C(=O)NC1CCCC1)N(C(=O)Cn1nnc(-c2ccc(C)o2)n1)c1ccc(OC)c(OC)c1 (stereo unspecified),inhibition,[1],13% (inactive)
Nc1nc(SCC(=O)Nc2ccc(Cl)cc2C(F)(F)F)n[nH]1,inhibition,[1],2.5% (inactive)
CCN(C(=O)CSc1nnc(-c2ccncc2)o1)c1ccccc1,inhibition,[1],11% (inactive)
COc1cccc(OC)c1C(=O)Nc1c(C(=O)N2CCN(c3ccccn3)CC2)oc2ccccc12,inhibition,[1],52.1% (active)
Cc1cc(C(=O)N2CCN(c3ccccn3)CC2)c(C)o1,inhibition,[1],-2.1% (inactive)
COCC(=O)Nc1c(C(=O)N2CCCC2)oc2ccccc12,inhibition,[1],1% (inactive)
CCOc1ccc(CN2CCN(Cc3ccc4cc(F)ccc4n3)CC2CCO)cc1 (stereo unspecified),inhibition,[1],6.4% (inactive)
Cc1cccc(C(=O)OCC(=O)Nc2ccc(F)cc2)c1,inhibition,[1],8% (inactive)
Cc1cc(C)nc(-n2ncc3c2CC(c2ccc(C(C)C)cc2)CC3=O)n1 (stereo unspecified),inhibition,[1],1.9% (inactive)
NC(=S)Nc1c(Cl)cccc1Cl,inhibition,[1],24.6% (inactive)
CSCCNC(=O)c1ccc2nc(Cc3ccccc3F)oc2c1,inhibition,"recombinant VHR phosphatase, pNPP absorbance; at 13.3 µM; stronger effect = higher value",63.9% (inactive)
same,inhibition,"recombinant VHR phosphatase, pNPP absorbance; measured here: average of confirmation repeats; at 13.3 µM; stronger effect = higher value",2.8%
Cc1ccc(NC2CCCN(C(=O)CCc3cn[nH]c3)C2)cc1C (stereo unspecified),inhibition,[1],-2.7% (inactive)
CCOc1cc(/C=N/NC(=O)OC)ccc1OCCSc1ccc(Cl)cc1,inhibition,[1],-3.8% (inactive)
CCOc1cc(/C=N/O)ccc1OCc1ccccc1F,inhibition,[1],-4.1% (inactive)
CC(=O)c1nn(-c2cccc(C(F)(F)F)c2)c(=O)[nH]c1=O,inhibition,[1],-9.5% (inactive)
CN(CCO)c1ccc(/C=N/Nc2nncc3ccccc23)cc1,inhibition,[1],18.2% (inactive)
O=C(Nc1ccc(OCC(=O)N2CCOCC2)cc1)c1cc(F)c(F)cc1Cl,inhibition,[1],25.5% (inactive)
O=C1COc2ccc(S(=O)(=O)Nc3ccc(OC(F)(F)F)cc3)cc2N1,inhibition,[1],-1.9% (inactive)
Cc1ccc(C)c(SCc2nc3sc(C(=O)O)c(C)c3c(=O)[nH]2)c1,inhibition,[1],7.2% (inactive)
COc1ccccc1NC(=O)CSc1nc2sc3c(c2c(=O)n1-c1ccccc1)CCN(C)C3,inhibition,[1],9.1% (inactive)
Cc1ccc(-c2nc(SCC(=O)Nc3ccccc3OC(F)F)c3c(C)c(C(=O)O)sc3n2)cc1,inhibition,[1],113% (active)
COc1cc(Cl)ccc1OCc1cc(C(=O)N(C)CCc2c(C)n[nH]c2C)no1,inhibition,[1],1.6% (inactive)
Cc1ccccc1NC(=O)CN1C(=O)N/C(=C\c2cccn2-c2cccc(C(=O)O)c2)C1=O,inhibition,[1],35.6% (inactive)
Cc1ccc(S(=O)(=O)N2CCC(C(=O)N[C@@H](C)C(=O)NCCc3ccccc3)CC2)cc1,inhibition,[1],6.2% (inactive)
COc1ccc(S(=O)(=O)N2CCC(C(=O)N3CCCC3)CC2)cc1C,inhibition,[1],-11.4% (inactive)
CCc1ccc(NC(=O)Cn2nnc(C(=O)NCc3ccc(OC)cc3)c2N)cc1,inhibition,[1],-1.9% (inactive)
COc1ccc(N2CCC(N3CCN(C)C(CCO)C3)CC2)cc1 (stereo unspecified),inhibition,[1],6.5% (inactive)
COc1ccc2[nH]c(C(=O)N/N=C/c3cc(OC)c(OC)c(OC)c3)cc2c1,inhibition,[1],14.1% (inactive)
Cc1cc(C)nc(SC2CCCCC2NS(=O)(=O)c2ccc(Cl)cc2)n1 (stereo unspecified),inhibition,[1],1.5% (inactive)
Cc1cccc(N2CCN(C(C)C(=O)N3CCc4ccccc43)CC2)c1C (stereo unspecified),inhibition,[1],52.9% (active)
CCOc1ccc(CC(=O)NC2CCN(Cc3ccccc3)CC2)cc1,inhibition,[1],51% (active)
O=[N+]([O-])c1cc([N+](=O)[O-])c(Oc2cc(F)cc(F)c2F)cc1NN1CCCCC1,inhibition,[1],16.6% (inactive)
N#Cc1ccccc1CN1C(=O)S/C(=C/c2cccn2-c2cccc(C(=O)O)c2)C1=O,inhibition,[1],50.3% (active)
CCOc1ccc(CN2CCN(CCCc3ccccc3)C(CCO)C2)cc1 (stereo unspecified),inhibition,[1],8.1% (inactive)
CCOc1ccc2[nH]c(C(=O)N/N=C/c3cccc(OC)c3OC)cc2c1,inhibition,[1],26.8% (inactive)
CCOc1cccc(-c2nnc(SCC(=O)NC3CC3)n2C)c1,inhibition,[1],24% (inactive)
O=C(Nc1nccs1)C1CCCN1S(=O)(=O)c1cccc2cccnc12 (stereo unspecified),inhibition,[1],56.5% (active)
COc1ccc(OC)c(C(O)c2nc3ccccc3n2C)c1 (stereo unspecified),inhibition,[1],57% (active)
CCOc1ccc(NC(=O)CN2CCN(CC(=O)Nc3ccc(OC)cc3)CC2)cc1,inhibition,[1],-3.3% (inactive)
Cc1ccc(S(=O)(=O)N(CC(=O)Nc2cccnc2)c2ccc(Br)cc2)cc1,inhibition,[1],-1.5% (inactive)
COc1ccc(N(CC(=O)N2CCOCC2)S(=O)(=O)c2ccccc2)cc1Cl,inhibition,[1],18.1% (inactive)
CN(Cc1ccccc1)CC(O)COc1ccc(CNCc2cc3ccccc3s2)cc1 (stereo unspecified),inhibition,[1],55.5% (active)
Cc1cc(C)c(S(=O)(=O)N(C)CC(=O)NCC2CCCO2)c(C)c1 (stereo unspecified),inhibition,[1],20.6% (inactive)
COc1cc(/C=C2\C(=N)N3N=C(CC(=O)N4CCOCC4)SC3=NC2=O)cc(OC)c1OC,inhibition,[1],-15.7% (inactive)
COc1ccccc1OCCNC(=O)CCNC(=O)c1ccccc1Cl,inhibition,[1],-2.5% (inactive)
Cc1ccc(NC(=O)c2nc[nH]c2C(=O)N[C@@H](CCCCNC(=O)OC(C)(C)C)C(=O)OC(C)(C)C)cc1,inhibition,[1],-0.7% (inactive)
CN(C(=O)c1ccccc1)c1nccnc1C#N,inhibition,[1],25% (inactive)
CSc1ncccc1C(=O)OCc1ccc(Br)cc1,inhibition,[1],58.3% (active)
Cc1ccc(S(=O)(=O)N2CCC(C(=O)N[C@@H](C)C(=O)NCc3ccccc3)CC2)cc1,inhibition,[1],1.5% (inactive)
COc1ccc(CNC(=O)CN(c2ccc(OC)c(Cl)c2)S(=O)(=O)c2ccc(C)cc2)cc1,inhibition,[1],59.1% (active)
Cc1cc(NC(=O)[C@H](C)NC(=O)c2ccco2)ccc1Br,inhibition,[1],10% (inactive)
COc1ccc(CN(C)C(=S)Nc2ccc(Cl)cc2Cl)cc1,inhibition,[1],-0.1% (inactive)
CC(=O)Nc1ccc(Nc2ncnc3c2nnn3Cc2ccccc2Cl)cc1,inhibition,[1],52% (active)
O=C(C(NS(=O)(=O)c1cccc2nsnc12)c1ccccc1)N1CCN(c2ccccc2)CC1 (stereo unspecified),inhibition,[1],-12.8% (inactive)
CCOc1ccc(N(CC(=O)NCc2ccc(OC)cc2)S(=O)(=O)c2c(C)noc2C)cc1,inhibition,[1],30.2% (inactive)
COc1ccc(NC(=O)C2CCCN(S(=O)(=O)c3cccc4cccnc34)C2)cc1OC (stereo unspecified),inhibition,[1],23.6% (inactive)
COC(=O)c1c(NC(=O)COc2ccc(Cl)cc2Cl)sc2c1CC(C)(C)NC2(C)C,inhibition,[1],7.7% (inactive)
Cc1ccc(NC(=S)N(CCN2CCCCC2)Cc2ccco2)cc1C,inhibition,[1],5.9% (inactive)
COc1ccc(NC(=S)N2CCCC(CO)C2)c(OC)c1 (stereo unspecified),inhibition,[1],-17.2% (inactive)
COc1cccc2cc(C(=O)NCc3ccc(C)cc3)c(=N)oc12,inhibition,[1],53.5% (active)
COC(=O)C1(CCSC)NC(c2ccc(OC)cc2OC)C2C(=O)N(c3cccc(C(C)=O)c3)C(=O)C21 (stereo unspecified),inhibition,[1],4.9% (inactive)
COc1ccc(-c2cc(C(=O)N(C)Cc3ccccc3)c3ccccc3n2)cc1,inhibition,[1],12.2% (inactive)
COc1cc2cc(C(=O)N/N=C/c3cccc(OC)c3OC)[nH]c2cc1OC,inhibition,[1],58.2% (active)
Cc1c(CC(=O)N2CCN(C(=O)C3COc4ccccc4O3)CC2)c(=O)oc2c(O)c(O)ccc12 (stereo unspecified),inhibition,[1],9.7% (inactive)
C/C(=N/O)c1ccc(N2C(=O)C3C4C=CC(C3C2=O)C2C3C(=O)N(c5ccc(/C(C)=N/O)cc5)C(=O)C3C42)cc1 (stereo unspecified),inhibition,[1],-7.1% (inactive)
Cc1c(CCC(=O)O)c(=O)oc2cc3occ(-c4ccccc4)c3cc12,inhibition,[1],-4.9% (inactive)
Cc1ccc(C)c(S(=O)(=O)Nc2cc(C)on2)c1,inhibition,[1],16.3% (inactive)
